{"source": "PubChem BioAssay AID463173", "about": "(ICCB-Longwood Screening Facility, Harvard Medical School, 2010)", "note": "The whole screen tested about 52,000 compounds, of which about 4,300 (8.3%) were called active. For the sample, actives were picked, then their nearest neighbours and some compounds at random. A number with no mark means an inactive call. Rule as the data show it: active = survival mostly below about 52% (no sharp cut-off); inactive = mostly above about 56%."}
{"tested_on": "DeltatarO mutant", "assay": "growth inhibition of S. aureus wild type versus tarO mutant, primary screen, teichoic acid synthesis inhibitors, RN4220, OD600 (AID 463173)", "settings": "OD600, 18 h, hits give low values, screened at 18.75 µg/mL (by protocol)"}
{"compound": "Cc1ccc(Cl)cc1N1CCN(C(=O)C2CCN(S(=O)(=O)Cc3ccccc3)CC2)CC1", "survival": "72%"}
{"compound": "O=S(=O)(c1ccccc1)c1nc(-c2ccc(F)cc2)oc1N1CCCCCC1", "survival": "33% (active)"}
{"compound": "CCSc1ncc(Cl)c(C(=O)N(Cc2ccc(N(C)C)cc2)Cc2ccco2)n1", "survival": "104%"}
{"compound": "CCOc1ccc(C(=O)OC(C)CN2CCCCC2)cc1", "note": "(stereo not given)", "survival": "96%"}
{"compound": "CCC(Sc1nncn2c1cc1occc12)C(=O)Nc1ccc(C)c(Cl)c1", "note": "(stereo not given)", "survival": "36% (active)"}
{"compound": "CCOC(=O)c1c(C)[nH]c(CCC(=O)NCc2cccc(C)c2)c1C", "survival": "70%"}
{"compound": "COc1ccccc1Nc1nn2c(=O)c3ccc(C(=O)NCCCOC(C)C)cc3nc2s1", "survival": "71%"}
{"compound": "Cc1ccc(Cl)cc1N1CCN(C(=O)C2CCN(S(=O)(=O)c3c(C)noc3/C=C/c3ccccc3F)CC2)CC1", "survival": "72%"}
{"compound": "CC(C)CNC(=O)c1cccc(Cl)c1", "survival": "82%"}
{"compound": "Cc1ccccc1C(=O)Nc1ccc(C(=O)OCc2cc(=O)n3c4c(sc3n2)CCCC4)cc1", "survival": "118%"}
{"compound": "CCN1CCN(Cc2c(O)ccc3oc(C)c(C(=O)Nc4ccc(OC)cc4)c23)CC1", "survival": "78%"}
{"compound": "C=CCn1c(C(NC(=O)c2ccc(Cl)cc2Cl)C(C)C)n[nH]c1=S", "note": "(stereo not given)", "survival": "81%"}
{"compound": "Cc1nc2c(C(=O)NCCc3ccc(Cl)cc3)c[nH]n2c(=O)c1Cc1ccccc1F", "survival": "-12% (active)"}
{"compound": "COc1ccc(NC(=O)CC2C(=O)N(c3cccc(C)c3)C(=O)N2C2CCCCC2)cc1", "note": "(stereo not given)", "survival": "69%"}
{"compound": "Cc1ccc(-c2nc3ccccc3[nH]2)cc1NC(=O)COc1ccc(Cl)cc1Cl", "survival": "18% (active)"}
{"compound": "COc1cc2nc(NCc3ccccc3Cl)n3nc(-c4cccnc4)nc3c2cc1OC", "survival": "105%"}
{"compound": "N#C/C(=C\\C1CC=CCC1)c1nc2ccccc2[nH]1", "note": "(stereo not given)", "survival": "86%"}
{"compound": "Clc1ccc(CCNC(c2cccc(Cl)c2)c2nnc(-c3ccccc3)o2)cc1", "note": "(stereo not given)", "survival": "11% (active)"}
{"compound": "CC1CCc2c(sc3nnn(Cc4ccccc4)c(=O)c23)C1", "note": "(stereo not given)", "survival": "3% (active)"}
{"compound": "CCOC(=O)C1CCN(C(=O)c2ccc(-n3ccc4ccccc43)s2)CC1", "survival": "72%"}
{"compound": "COCCn1ccc2c(OCC(=O)Nc3ccccc3F)cccc2c1=O", "survival": "25% (active)"}
{"compound": "O=S(=O)(c1ccc2nsnc2c1)N1CCCCC1", "survival": "66%"}
{"compound": "CCOC(=O)c1cc(S(=O)(=O)Nc2cc(OC)ccc2OC)[nH]n1", "survival": "119%"}
{"compound": "CCOc1ccccc1NC(=O)c1c(NC(=O)c2cccc(C)c2)sc2c1CCC2", "survival": "74%"}
{"compound": "CCCOc1cccc(C2c3c(-c4ccccc4O)n[nH]c3C(=O)N2Cc2ccco2)c1", "note": "(stereo not given)", "survival": "2% (active)"}
{"compound": "Cc1ccc(N2C(=O)N(CC(=O)C(C)(C)C)c3ccccc3S2(=O)=O)cc1C", "survival": "91%"}
{"compound": "CCOc1ccc(C2c3c(oc4ccccc4c3=O)C(=O)N2Cc2ccc3c(c2)OCO3)cc1", "note": "(stereo not given)", "survival": "36% (active)"}
{"compound": "O=C(NCc1ccc(F)cc1)c1cc2n(n1)CCCN(Cc1ccc(F)cc1)C2=O", "survival": "64%"}
{"compound": "Cc1ccc2c(c1)N(C(=O)CCC(=O)Nc1ccc(F)cc1F)CC(C)O2", "note": "(stereo not given)", "survival": "56%"}
{"compound": "CCOC(=O)c1cnc2ccc(OC)cc2c1NCCc1ccccc1", "survival": "-2% (active)"}
{"compound": "CCC1(CC)Cc2ccccc2-c2nc(NCCCO)[nH]c(=O)c21", "survival": "82%"}
{"compound": "O=C(Cc1ccccc1)N(Cc1cccnc1)c1nc2ccc(F)cc2s1", "survival": "86%"}
{"compound": "COc1cccc(C(c2nnnn2CCC(C)C)N2CCN(c3cccc(C)c3C)CC2)c1OC", "note": "(stereo not given)", "survival": "82%"}
{"compound": "CCN(CC)CCNC(=O)C(=O)NCC(c1cccnc1)N1CCN(c2ccc(F)cc2)CC1", "note": "(stereo not given)", "survival": "79%"}
{"compound": "CCC(=O)N1CCc2cc(Br)cc(S(=O)(=O)CCC(=O)NCc3ccc(F)cc3)c21", "survival": "80%"}
{"compound": "CCCCn1c(C)nc2ccccc21", "survival": "104%"}
{"compound": "COc1ccc(Cl)cc1NC(=O)c1cnc(N2CCCCC2)c2ccccc12", "survival": "78%"}
{"compound": "Cc1cccc(NC(=O)NCCn2c(=O)oc3ccc(C)cc32)c1", "survival": "71%"}
{"compound": "Cn1cc(S(=O)(=O)c2cccc(Cl)c2)c(=O)c2cc(F)c(N3CCN(c4ccccc4)CC3)cc21", "survival": "6% (active)"}
{"compound": "COc1ccc(CCNC(=O)c2c(C)oc3nc(C)nc(N4CCOCC4)c23)cc1OC", "survival": "102%"}
{"compound": "CCc1ccc(NC(=O)Cn2c(=O)n(-c3ccccc3C)c(=O)c3c2c2cc(OC)ccc2n3C)cc1", "survival": "67%"}
{"compound": "CCCCN1C(=O)C(O)(c2c[nH]c3ccccc23)c2cc(Br)ccc21", "note": "(stereo not given)", "survival": "50%"}
{"compound": "Cc1cccc(-c2noc(-c3ccccc3OCC(=O)Nc3ccc([N+](=O)[O-])cc3)n2)c1", "survival": "50%"}
{"compound": "O=C(Nc1ccccc1-c1nc2ccccc2s1)c1cc(Cl)cc(Cl)c1", "survival": "84%"}
{"compound": "CCOC(=O)c1cccc(NC(=O)Nc2ccc3c(c2)N(C)C(=O)c2ccccc2S3)c1", "survival": "92%"}
{"compound": "CC(C)c1ccccc1NC(=O)c1cccs1", "survival": "61%"}
{"compound": "CC1CCN(S(=O)(=O)c2ccc(NC(=O)Nc3ccccc3)cc2)CC1", "survival": "9% (active)"}
{"compound": "CSc1ccc(CCNC(=O)c2ccc(-c3nc(COc4ccc(C)cc4)c(C)o3)cc2)cc1", "survival": "82%"}
{"compound": "COc1cc(OC)cc(C(=O)Nc2ccc3nc(N4CCC(C)CC4)cc(C)c3c2)c1", "survival": "51%"}
{"compound": "CCCCc1c(C(=O)O)cccc1C(=O)O", "survival": "103%"}
